Screening data from PubChem.
ROMK mod: human ROMK K+ channel modulation, primary screen. 2% of 130,000 active. Tet-inducible ROMK, thallium flux fluorescence; actives lie on both sides. B-score at 10 µM. AID 1918;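 active means signal ratio slope over the read window, or its plate-corrected B-score, at least 3 SD from the plate mean, either direction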;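 further: B-score of the F/F0 ratio slope over 7 to 12 s after thallium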
Calpain2 inh: blocks pig calpain II enzyme activity. purified calpain II, fluorogenic peptide substrate, 30 min. inhibition, % at 16 µM. 0.37% of 220,000 active;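 active means inhibition above about 50%, limit read from the data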
Cl transport mod: modulators of human KCC2 chloride dependent transport; Q9H2X9; KCC2 cells, thallium flux FluoZin-2 fluorescence; B-score of Tl+ flux slope (higher = more flux/activation; lower = inhibition) at 10 µM; 2.2% of 190,000 active;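 active means thallium flux slope and its plate-corrected score both differing from the plate sample mean at a set confidence after two filtering rounds, in either direction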;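 further: slope of fluorescence scaled to starting intensity during 10 to 20 s after thallium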
WT yeast gro inh: growth inhibition of WT yeast, mitochondrial fusion screen. mitochondrial fusion phenotypic screen, WT strain. inhibition, % at 10 µM. 2.1% of 190,000 active. AID 1362; in the data active means inhibition above about 58%; tested in S. cerevisiae
Lmaj promast: Leishmania major promastigote growth inhibition | 9% of 200,000 active | Leishmania major promastigotes, resazurin fluorescence viability | inhibition, % at 10 µM; in the data active means inhibition above about 50%;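 further: promastigotes grown with compound for 44 hours at 28 °C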
* marks the source's active call; other numbers are inactive results; i = inactive; x = not tested or not shown. Sampled rows, rich in hits. Any-hit rate of the full collection: about 12%.

SMILES	ROMK mod	Calpain2 inh	Cl transport mod	WT yeast gro inh	Lmaj promast
CCN(CC)CCNc1cc(C)nc2c1C(=O)C(=O)C=C2N1CCCCC1	-0.7	6	x	15	101*
COc1ccccc1C(=O)C1CCCN(Cc2ccc3c(c2)OCCO3)C1 (stereo not drawn)	x	-6	-0.47	x	x
CCCCn1nnnc1NCc1cccnc1	0.37	-5	0.59	-9	-9
O=C(N/N=C/c1ccccn1)c1cc(-c2ccccc2Cl)n[nH]1	0.91	0	-0.24	-4	47
CCNc1nc(CSc2ccccc2)nc2sc(C)c(C)c12	x	14	-1.1	67*	39
CC(C)NC(=O)/C(C#N)=C/c1cccc(NC(=O)c2ccccc2Cl)c1	x	14	0.55	50	100*
O=C(/C=C/Nc1ccc(F)cc1)c1ccc(Oc2ncccn2)cc1	x	-36	x	7	-3
COC(=O)c1ccc(NC(=S)Nc2ccccc2)cc1	x	13	1.3	-10	14
CCNC(=S)NNC(=O)c1csc2c1CCCC2	0.023	5	-0.34	-3	-7
Cc1cccc(Cn2c(=O)c3c(nc4n3CCCN4Cc3ccccc3)n(C)c2=O)c1	x	18	-0.52	28	-2
O=C(O)CC1(CC(=O)Nc2cc(F)ccc2Cl)CCCCC1	x	-9	1	x	x
Cc1ccc(NC(=S)NCC2CCCO2)cc1C (stereo not drawn)	-0.4	-17	-0.16	0	-6
CC(=O)N(CCO)Cc1cc2cc(C)cc(C)c2[nH]c1=O	x	-44	0.091	-15	0
CNc1nc(C)c(C(C)(C)C)s1	0.017	-2	2	x	x
Cc1[nH]c2ccccc2c1/C=N/Nc1nc(Nc2ccccc2)nc(N2CCOCC2)n1	x	-132	0.11	16	100*
O=C(COC(=O)c1ccc(-c2ccc([N+](=O)[O-])cc2)o1)NC(=O)NC1CCCCC1	x	17	-0.91	38	-6
O=C1Nc2ccccc2C(O)(C(=O)N2CCCCC2)N1c1ccccc1 (stereo not drawn)	x	5	-0.14	9	0
Cc1ccc(C2NNC(=O)C2NC(=O)c2ccccc2)cc1 (stereo not drawn)	0.46	26	-0.0081	-9	-6
COc1ccc(Cn2nnnc2C(c2ccccc2)N2CCN(C3CCCC3)CC2)cc1 (stereo not drawn)	x	3	-0.13	4	-5
O=C(C1CC1)N1CCC(c2nc(-c3ccc(S(=O)(=O)N4CCCC4)cc3)no2)CC1	-0.3	26	0.04	21	53*
OC1(c2ccc(Br)cc2)CCNCC1	-0.88	-14	0.058	10	84*
CCNC(=O)Nc1nc2ccccc2s1	0.1	-15	-0.14	-1	6
Cc1ccc2cc(CN(Cc3nnnn3C3CCCC3)C3CCCCC3)c(=O)[nH]c2c1C	x	-7	-0.81	-17	-3
NNC(=O)Cn1c(-c2ccccc2)cc(=O)n2ncnc12	0.78	-20	1.5	x	x
Cc1cc(C)c(S(=O)(=O)Nn2cnnc2)c(C)c1	0.38	4	0.86	-6	6
SMILES	ROMK mod	Calpain2 inh	Cl transport mod	WT yeast gro inh	Lmaj promast
Cn1c(N)c(C(=O)COC(=O)c2cc(-c3ccccc3)nc3ccccc23)c(=O)n(Cc2ccccc2)c1=O	1.3	-66	0.96	-6	-3
Cc1ccc(CN2CCN(CC3CC4C=CC3C4)CC2)cc1 (stereo not drawn)	0.16	-4	-4.6	8	96*
COc1ccccc1C(c1nnnn1Cc1ccco1)N1CCN(c2cccc(C)c2C)CC1 (stereo not drawn)	x	4	-1.1	28	74*
C/C=C/c1ccc(OCCCNC2CCCC2)c(OC)c1	x	17	-0.25	x	100*
Clc1ccc(/C=C/c2ncc3ccccn23)cc1	0.19	i	1.9	23	9
CN(CCNC(=O)CN1C(=O)CSc2ccc(S(=O)(=O)N3CCCC3)cc21)Cc1ccccc1	-0.33	30	-0.085	-4	8
O=c1c(-c2ccc(Cl)cc2)coc2c(CN3CCOCC3)c(O)ccc12	-0.46	i	x	3	59*
COc1ccc(/C=C2\SC(=O)N(CCNC(=O)Cc3coc4cc(OC)ccc34)C2=O)cc1	1.5	18	0.66	1	59*
N#Cc1ccccc1OCC(=O)OCC(=O)N1CCN(C(=O)c2ccco2)CC1	-0.62	-18	0.62	-24	-10
COc1ccc(CNCC(=O)Nc2cccc(S(N)(=O)=O)c2)cc1	0.062	0	-0.18	-31	-3
Cc1cc(C2C(=O)C(C(=O)c3ccc(Cl)cc3)C(=O)CC2(C)C)on1 (stereo not drawn)	0.55	4	0.16	-7	-2
CC1CCN(C(=O)/C=C/c2ccc(C(C)(C)C)cc2)CC1	0.002	20	-0.94	62*	30
CC1CCc2ccc(F)cc2N1S(=O)(=O)c1cccs1 (stereo not drawn)	x	7	0.035	6	96*
CCOc1ccccc1NC(=S)NCCc1ccccc1	0.38	8	-1.5	74*	9
COc1ccc(N(C(=O)C2COc3ccccc3O2)C(C(=O)NC2CCCCC2)c2ccccc2)cc1OC (stereo not drawn)	x	-25	-0.27	-2	99*
O=C(O)Cc1sc(-c2ccccc2)nc1-c1ccccc1	x	-15	x	-9	-1
CSc1nc(N2CCN(CCO)CC2)c2sc3nc(-c4ccco4)c4c(c3c2n1)CCC4	x	x	x	93*	x
Brc1cccc(/C=N/Nc2nc(N3CCCCC3)nc(N3CCCCC3)n2)c1	0.073	33	x	2	52*
CC(NC(=O)c1cc(S(=O)(=O)N(C)C)ccc1N1CCCC1)C1CC2CCC1C2 (stereo not drawn)	-0.85	30	-1.5	-10	25
CCOC(=O)N1CCN(C(=O)NC23CC4CC(CC(C4)C2)C3)CC1	-0.15	12	-3.4*	-9	-3
Cc1ccc(CSCCNS(=O)(=O)c2ccc(C)cc2)cc1	x	19	-0.2	24	-6
O=C(O)c1ccccc1/C=N/Nc1ccc(S(=O)(=O)N2CCCC2)cc1[N+](=O)[O-]	x	9	0.77	x	x
COC(=O)NC(=S)Nc1ccc(Oc2ccc(Cl)cc2Cl)c(Cl)c1	0.73	2	11*	42	7
CC(C)CC(=O)Nc1nnc(SCC(=O)Nc2ccc(F)cc2)s1	-0.19	54*	0.37	-8	9
Cc1cc(C)c(C)c(S(=O)(=O)NCC(=O)Nc2sc3c(c2C(N)=O)CCCC3)c1C	x	-74	0.62	12	17
OCC1(Cc2cccc(F)c2)CCN(Cc2ccc3cccc(F)c3n2)CC1	-0.95	-30	0.66	7	88*
COC(=O)c1ccccc1N=Nc1c(C)noc1C	x	-8	1.3	x	x
Cc1ccccc1OCC(O)CN1CCC(C)CC1 (stereo not drawn)	-0.24	16	0.46	3	72*
CCOC(=O)C1(Cc2cccc(OC)c2)CCN(Cc2ccc3c(c2)OCCO3)CC1	-1.4	14	-1.4	6	95*
O=C(CN1CCCN(S(=O)(=O)c2ccc(Br)cc2)CC1)Nc1ccc2c(c1)OCO2	x	8	0.026	5	86*
